Bioassay records deposited in PubChem BioAssay by National Center for Advancing Translational Sciences (NCATS).
TGFb SMAD3 inh: blocks TGF-b signaling. HepG2 CAGA-GFP TGF-b/SMAD3 reporter, GFP fluorescence, 18 h; TGF-beta stimulated, 500 pg/mL final. Potency, µM (highest dose often 46.1 µM), for inactives: top-dose activity, negative = inhibition, usual class: inhibitors. actives 1.2% (n = 410,000). AID 588855; also: potency is read from the fitted curve at half-maximal effect; % is scaled to controls: 0 for no effect and ±100 for the full control effect; nearly all actives have a fitted effect of over 65% in size
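First, reporter cells (HEPG2 CAGA-GFP) rested 2 h at 37 degrees C. Next, compounds were pinned in and TGF-beta added to 500 pg/mL final. After 18 h, GFP was imaged per cell and summed per well.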
HepG2 tox: kills HepG2 cells in TGF-b inhibitor counter-screen. AID 588856. HepG2 CAGA-GFP viability, ATP luminescence, 18 h. actives 0.76% (n = 410,000). Potency, µM (doses to about 46.1 µM), without a hit: at the highest dose activity change, negative = cytotoxicity, hits mostly cytotoxic; also: potency is read from the fitted curve at half-maximal effect
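CellTiter-Glo luminescence gave cytotoxicity after 18 hours at 37 degrees C. The cells were HepG2 CAGA-GFP in 1% FBS DMEM, stimulated with 500 pg/mL TGF-beta after compound addition. %Activity was normalised to no-cell wells (complete cell-killing) and DMSO (no toxicity), and curves were fitted and classified.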
DT40 TDP1 CPT: DT40-hTDP1 cell growth loss with CPT; actives 12% (n = 420,000); chicken DT40 Tdp1-/-;hTDP1 cells + 20 nM CPT, ATP luminescence, 48 h; Potency, µM (doses to about 46.2 µM), for the others: at the top dose activity change, negative = growth inhibition, usual class: inhibitors; also: potency is read from the fitted curve at half-maximal effect; % is scaled to controls: 0 for no effect and ±100 for the full control effect; nearly all actives have a fitted effect of over 55% in size
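Chicken DT40 Tdp1-/- cells stably complemented with human TDP1 were seeded at 400 cells/well in medium containing 20 nM camptothecin, exposed to pin-transferred compounds, and grown at 37 °C for at least 48 hr. Viability was read as ATP luminescence.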
TDP1 inh: blocks human tyrosyl-DNA phosphodiesterase 1 | Q9NUW8 | recombinant TDP1, AlphaScreen DNA substrate cleavage | Potency, µM (titrated, usually from 130 µM), for inactives: top-dose activity change, negative = inhibition, hits mostly inhibitors | actives 0.28% (n = 350,000) | AID 485290; also: potency is read from the fitted curve at half-maximal effect; % is scaled to controls: 0 for no effect and ±100 for the full control effect; nearly all actives have a fitted effect of over 40% in size
Target sequence (Q9NUW8 whole entry, looked up): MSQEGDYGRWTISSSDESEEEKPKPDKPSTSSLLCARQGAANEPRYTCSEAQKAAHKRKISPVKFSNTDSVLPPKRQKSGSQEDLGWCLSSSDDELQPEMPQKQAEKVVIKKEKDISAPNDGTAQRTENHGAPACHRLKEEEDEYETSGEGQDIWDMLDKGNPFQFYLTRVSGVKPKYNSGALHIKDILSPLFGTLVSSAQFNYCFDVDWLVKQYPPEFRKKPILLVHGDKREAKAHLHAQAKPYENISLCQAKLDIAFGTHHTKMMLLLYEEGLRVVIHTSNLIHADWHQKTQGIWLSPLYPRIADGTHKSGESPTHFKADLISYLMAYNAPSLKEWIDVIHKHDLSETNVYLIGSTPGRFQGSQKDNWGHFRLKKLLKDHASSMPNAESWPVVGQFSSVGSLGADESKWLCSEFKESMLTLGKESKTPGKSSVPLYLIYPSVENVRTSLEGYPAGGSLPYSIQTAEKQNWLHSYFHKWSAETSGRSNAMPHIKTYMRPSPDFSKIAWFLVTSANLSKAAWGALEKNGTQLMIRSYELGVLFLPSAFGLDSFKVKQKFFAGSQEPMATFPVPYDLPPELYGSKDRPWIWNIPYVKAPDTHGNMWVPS
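Signal: AlphaScreen proximity between streptavidin donor and anti-FITC acceptor beads on intact substrate. Reaction: Tdp1 1 nM, substrate 15 nM final, 5 min RT after 15 min compound preincubation.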
DT40 TDP1 no CPT: qHTS for Inhibitors of human tyrosyl-DNA phosphodiesterase 1 (TDP1): qHTS in cells in absence of CPT; DT40 Tdp1-/- hTDP1 cells, no CPT, ATP luminescence, 48 h; actives 15% (n = 420,000); Potency, µM (doses to about 46.2 µM), inactives show at the top dose activity change, negative = growth inhibition, usual class: inhibitors; AID 686978, 2013; also: potency is read from the fitted curve at half-maximal effect; % is scaled to controls: 0 for no effect and ±100 for the full control effect; nearly all actives have a fitted effect of over 55% in size
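Stably hTDP1-transfected Tdp1-null chicken DT40 cells were treated with library compounds minus camptothecin and grown for at least 48 hr at 37 °C, after which cellular ATP was quantified by luminescence.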
IL1B secr inh: inflammasome signaling inhibition, IL-1 beta readout. THP-1 LPS/ATP IL-1B secretion, AlphaLISA, 16 h; stronger effect = lower value. activity change, % at 57.5 µM. actives 4.7% (n = 360,000); in the data active = activity change below about -50%; inconclusive = mostly about -30% to -49%; also: % is scaled to controls: 0 for no effect and ±100 for the full control effect
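Secreted IL-1B measured by AlphaLISA bead assay after 16 h compound exposure of THP-1 cells; compounds (final up to 57.5 uM) added 1 h before LPS (250 ng/mL) and ATP (1.25 mM) stimulation; lower signal means less secretion.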
Active calls of the source: *; ? = inconclusive; / = no result shown; ! = not confirmed by another sample; [ ] = another dose, or the depositor's remark. The list is not random: actives were taken first. Their share in the collection is about 19%. Unless noted, calls follow the shape of the dose curve; as a rule, active = well fitted curve in the direction sought with a large enough effect; inconclusive = small, poorly fitted or top-dose-only effect, or another doubt; inactive = no such curve, though single readings can be large; an effect the other way counts as inactive or inconclusive.

SMILES | TGFb SMAD3 inh | HepG2 tox | DT40 TDP1 CPT | TDP1 inh | DT40 TDP1 no CPT | IL1B secr inh
COCC(=O)Nc1cc(C(=O)N2CCC(c3ccccc3)CC2)cc2nc(-c3ccccc3)n(C)c12 | / | / | 16µM* | / | ? | /
Cc1ccc(C(=O)c2ccc(C)cc2)cc1 | -7% | -21% | ? | -3% | -23% | -25
CC(NC(=O)CCl)c1ccccc1Br (configuration not stated) | -4% | -7% | ? | 4% | 15µM* | -96*
CCOc1ccccc1/C=N\Nc1cnn(Cc2ccccc2)c(=O)c1Cl | 2% | 10% | 23µM* | 6% | ? | ?
Brc1cccc[n+]1CCCC[n+]1ccccc1Br | 8% | -16% | 8.9µM* | / | 16µM* | /
CCn1c(/C=C2\C(=O)Nc3ccccc32)nc2ccccc2c1=O | -14% | -53% | ? | 3% | 16µM* | ?
CCOC(=O)CCCNC(=O)N1CCc2nc(-c3ccc(OC)cc3C)c3c(c2C1)CO[C@@H](c1ccccc1)C3 | / | / | / | 4%[12.3 µM] | / | /
N#CCCn1c(=O)c(-c2ccccc2)nc2cnc(OCc3ccccc3)nc21 | / | / | -7% | / | ? | /
CC(C)(C)OC(=O)C(Cl)(C(=O)OC(C)(C)C)c1ccc2nnnn2n1 | -1% | -17% | ? | 8% | ? | -79*
CCCNC(=O)c1ccc2c(c1)N(Cc1cccc(C)c1)C(=O)c1ccccc1S2 | 0% | -16% | -14% | 5% | -12% | /
C=CCn1c(SCN2C(=O)c3ccccc3C2=O)nc2ccc(Cl)cc2c1=O | 6% | -1% | 18µM* | 3% | 18µM* | 33
CC(=O)N1CCC2(CC1)CN(c1ccccc1)C2 | / | / | ? | / | -21% | /
COC(=O)c1cccc(S(=O)(=O)N(Cc2ccco2)Cc2cc3cc(OC)ccc3[nH]c2=O)c1 | -5% | -8% | 29µM* | -1% | ? | -4
CCc1nnc(NC(=S)Nc2ccccc2)s1 | -3% | -11% | 5.8µM* | 4% | -69% | 8
Cc1cccc(CNC(=O)c2cnn(-c3ncc(C)c(-c4cccs4)n3)c2C2CC2)n1 | / | / | -5%[9.04 µM] | / | -24% | /
Cc1ccc(-n2ncc3c2CC(C)(C)CC3NC(=O)CCN2CCCCC2=O)cc1 (configuration not stated) | -16% | -8% | -26% | 0% | -22% | 1
CCOc1ccc2[nH]c3nc(SCC(=O)OC(C)C)nnc3c2c1 | 7% | 8% | -9% | 0% | 1% | 2
COc1cccc(CNCCOCCO)c1OC | -6% | 6% | 9% | 0% | -2% | 6
COc1ccc(CC(=O)Nc2ccccc2N2CCCC2)cc1 | -7% | -7% | -30% | 4% | -13% | 24
O=C(c1ccncc1)N1c2ccccc2Sc2ccccc21 | -20% | -3% | 21µM* | 4% | 9.2µM* | 2
CCc1nc(Sc2nnnn2-c2ccccc2)c2c3c(sc2n1)CCCC3 | 0% | -4% | 16µM* | 8% | 18µM* | -81*
OCCCNc1ncnc2c1ncn2[C@H]1CN(Cc2ccncc2)C[C@@H](CO)O1 | 1% | 15% | 19% | / | 1% | 24
CCCCCC(=O)Nc1ccc(C(=O)CN2C(=O)NC3(CCCCCC3)C2=O)cc1 | -3% | -14% | 5.8µM* | -12% | 3.7µM* | 95
CCC1Cc2c(nc(N)c3c(N)nc(N4CCCCC4)c(C#N)c23)O1 (configuration not stated) | ? | 2% | 0% | 2% | ? | /
CCOC(=O)c1cnc2c(C)cc(C)cc2c1Nc1ccc(OCc2ccccc2)cc1 | 2% | -17% | -10% | 2%[12.3 µM] | -18% | /
SMILES | TGFb SMAD3 inh | HepG2 tox | DT40 TDP1 CPT | TDP1 inh | DT40 TDP1 no CPT | IL1B secr inh
COc1ccc(OC)c(CNS(=O)(=O)c2cc(-c3onc(C)c3C)ccc2C)c1 | -7% | -21% | ? | 0% | ? | /
CCc1cc(=O)oc2c(C)c(O[C@@H]3O[C@H](CO)[C@@H](O)[C@H](O)[C@H]3O)ccc12 | 5% | 0% | 3% | / | 10µM* | 10
CC(NC(=O)Cc1ccc(-c2ccccc2)cc1)c1ccccc1 (configuration not stated) | -9% | -42% | 26µM* | 2% | ? | -22
CC(C)c1nc2ccc(C(=O)NCCCN3CCN(c4ccccc4F)CC3)cc2o1 | -27% | -26% | ? | -1% | ? | /
O=C(Nc1nnc(-c2ccccn2)o1)c1ccc(Br)cc1 | ? | -7% | ? | 8% | 18µM* | 21
Clc1ccc(-c2nc3ccccn3c2CN2CCOCC2)cc1 | -1% | -20% | -28% | 8% | -27% | 26
COc1ccc(-c2ccc(CN3C(C(C)C)C(=O)N(Cc4cn(CCC5OCCO5)nn4)CCS3(=O)=O)cc2)cc1OC (configuration not stated) | 11% | -8% | -36% | / | -9% | -3
COc1ccc(CCNc2nc3cc(OC)c(OC)cc3c3nc(-c4cccnc4)nn23)cc1OC | -13% | 7% | -16% | 3% | -9% | /
COc1cc(O)c2c(=O)cc(C)oc2c1CC=C(C)C | / | / | 3%[9.04 µM] | 11% | -23%[9.04 µM] | /
N/C(=N\OC(=O)c1cccc(Cn2cc(C(F)(F)F)ccc2=O)c1)c1ccc(Cl)cc1 | -6% | -20% | ? | 3% | 21µM* | ?
CCN(CC)CCCNC(=O)c1cc2c(=O)n(C)c3ccccc3c2n1C | 5% | -36% | ? | 2% | ? | -87*
CSc1nc(N)nc2c1ncn2CC(=O)NCc1ccc2c(c1)OCO2 | -23% | -13% | 16µM* | / | 8.2µM* | 30
C=CCn1c(-c2ccccc2)c[nH]c1=S | -6% | -12% | 26µM* | 4% | ? | -1
Cc1cc(Br)cn2c(Cc3ccccc3)c(-c3cccc(Cl)c3)nc12 | / | / | 13µM* | / | 23µM* | 37
CCN(CC(=O)Nc1cc(Cl)ccc1C)C(=O)c1ccc(N2CCCC2=O)cc1 | -19% | 6% | -12% | 0% | -5% | -13
O=C(Nc1ccc(N2CCN(C(=O)c3ccccc3F)CC2)cc1)c1cncc(Br)c1 | -1% | -7% | ? | 6% | 18µM* | -58*
Cc1nc(Nc2cccc(O)c2)c2oc3ccccc3c2n1 | -3% | -34% | ? | / | 13µM* | 11
C=C(C)CNC(=S)N/N=C(\C)c1ccc(Cl)s1 | -14% | 0% | ? | 11% | 16µM* | 18
CCOCCCn1c(SCC(=O)NCc2ccccc2)nc2c(sc3ccccc32)c1=O | -5% | -33% | -26% | 7% | ? | /
Cc1ccc(NC(=O)CCC(=O)N2CCSc3ccccc32)cc1Cl | -29% | -23% | 16µM* | 5% | ? | /
COc1cc(/C=N/n2c(C)nc3ccccc3c2=O)ccc1O | 6% | 3% | -15% | / | -3% | -25
O=C(CCN1C(=O)c2ccccc2S1(=O)=O)Nc1ccc(F)c(F)c1F | 0% | -10% | -4% | 0% | -5% | -1
